Laboratory results published in PubChem BioAssay AID504832 (National Center for Advancing Translational Sciences (NCATS), 2011).
The campaign covered roughly 310,000 compounds. About 18,000 (5.8%) were called active. Roughly 22% stayed inconclusive and do not appear here. The entries come from a sample that favours actives as a whole. A number with no mark means an inactive call. The call rests on the fitted dose curve; in most records, active means well fitted inhibition curve with a large enough effect; inconclusive means small, poorly fitted or top-dose-only effect, or another doubt; inactive means no such curve, though single readings can be large or run the other way.

Assay: Primary qHTS for delayed death inhibitors of the malarial parasite plastid, 48 hour incubation
Details: P. falciparum luciferase growth in erythrocytes; series mostly up to 28.7 µM; activity change, negative = inhibition: at the top concentration
How it was run: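 Luciferase-expressing parasites in RBCs, 2% Hct / 0.1% parasitemia final; RPMI 1640 + 0.5% Albumax; 37 C, 5% CO2, one generation; luminescence read-out, lower signal = inhibition.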
On the % scale 0 is the no-effect control and ±100 the full control effect; potency means the concentration at half of the fitted maximal effect.

Row | Compound | activity change, negative = inhibition [%] | Potency
1 | Cc1c(C)c(C)c(S(=O)(=O)NCCc2ccccn2)c(C)c1C | -19 | –
2 | COc1ccc(C2=NN(C(C)=O)C(c3ccccc3)C2)cc1 (stereo not drawn) | 23 | –
3 | COc1ccc(CC(NC(C)=O)C(=O)NC2CCN(C(=O)c3ccc(Cl)cc3)CC2)cc1 (stereo not drawn) | -15.7 | –
4 | Cc1ccc(NC(=O)Nc2ccccc2)c(Br)c1 | 212 | –
5 | Cc1ccc(S(=O)(=O)CCC(=O)OCC(=O)N(C)C2CCS(=O)(=O)C2)cc1 (stereo not drawn) | -27.9 | –
6 | COC(=O)c1ccc(COc2ccc(C#N)cc2)o1 | 7.42 | –
7 | COc1cccc(C(=O)NCCS(=O)(=O)NCC2CCCO2)c1 (stereo not drawn) | 3.22 | –
8 | COc1cccc(CNC(=O)CCC2CCCN(C(=O)c3ccc(F)c(Cl)c3)C2)c1 (stereo not drawn) | -19 | –
9 | O=C(Nc1ccc(O)cc1)c1ccc(NC(=O)c2ccco2)cc1 | 81.7 | –
10 | Cc1nc(/N=C(\N)NC(=O)NC2CCCCC2)nc2ccccc12 | – | 2.94 µM (active)
11 | CC(C)OC(=O)CN1C(=O)C(=O)c2ccccc21 | – | 2.62 µM (active)
12 | Cc1c(Cl)c([N+](=O)[O-])nn1CC(=O)NCCCN1CCOCC1 | 24 | –
13 | O=C(NNC(=O)c1ccc(-n2cncn2)c([N+](=O)[O-])c1)c1ccccc1 | -10.8 | –
14 | O=C(CSc1nc(C2CC2)nc2ccccc12)Nc1cccc(O)c1 | 18.3 | –
15 | COCCCn1c(SCC(=O)Nc2ccccc2)nnc1-c1ccncc1 | -1.61 | –
16 | Cc1ccc(S(=O)(=O)NCC(=O)N2CCOCCOCCOCCOCC2)cc1 | 22.8 | –
17 | CCCC(=O)N1CCC(CCC(=O)NC2CC2)CC1 | 40.2 | –
18 | COC(=O)CNC(=O)c1cc(-c2ccncc2)nc2ccccc12 | -41 | –
19 | CC(=O)Cn1cnc2c(cnn2-c2ccccc2)c1=O | 39.5 | –
20 | O=C(CCNS(=O)(=O)c1ccc(Br)cc1)NCC1CCCO1 (stereo not drawn) | 3.4 | –
21 | COc1cc([C@H](Cc2ccccc2)NC(C)=O)oc(=O)c1 | – | 9.28 µM (active)
22 | COCCCC1CCN(C(=O)C2CCC(=O)N(C3CCCCCC3)C2)CC1 (stereo not drawn) | -6.84 | –
23 | COc1ccc(CCNC(=O)CCC(=O)NC2CCCCC2)cc1OC | -8.53 | –
24 | Cc1ccc2c(c1)C1CN(C)CCC1N2S(=O)(=O)c1ccc(Oc2ccc([N+](=O)[O-])cc2)cc1 (stereo not drawn) | – | 8.28 µM (active)
25 | COc1ccc(C)cc1NC(=O)CSc1nnc(CC(=O)Nc2ccccc2F)n1C | -53.1 | –
26 | Cc1cccn2c(=O)c(/C=C3\SC(=S)N(CC(C)C)C3=O)c(NCCCOC(C)C)nc12 | 4.14 | –
27 | CCN(C(=O)c1cc([N+](=O)[O-])ccc1NCc1cccnc1)c1ccccc1 | -8.89 | –

Row | Compound | activity change, negative = inhibition [%] | Potency
28 | COc1ccc(C(=O)NC(=S)NC2CCCCC2)cc1 | -27.2 | –
29 | COc1ccc(C)cc1NC(=O)CSc1nnc2ccc(-c3ccccn3)nn12 | -5.83 | –
30 | O=C(NC1CCCC1)C(c1ccc(N2CCOCC2)cc1)N(C(=O)c1ccco1)c1ccccc1F (stereo not drawn) | – | 10.4 µM (active)
31 | CCN1CCN(Cc2c(O)ccc3c(=O)c(-c4ccc(OC)c(OC)c4)c(C(F)(F)F)oc23)CC1 | – | 7.38 µM (active)
32 | COc1ccc(/C=C/C(=O)c2ccc(NS(=O)(=O)c3ccc(C)cc3)cc2)cc1O | – | 14.7 µM (active)
33 | O=[N+]([O-])c1ccc(N2CCN(c3ccc(F)cc3)CC2)cn1 | -14.1 | –
34 | CCCC(c1nnnn1C(C)(C)C)N1CCN(Cc2ccccc2)CC1 (stereo not drawn) | -12.9 | –
35 | CCn1ccnc1CN(C)C(=O)c1cc(COc2ccc(-n3cncn3)cc2)on1 | -9.33 | –
36 | CC(C)(CNC(=O)Cc1ccc(Cl)cc1Cl)N1CCOCC1 | 4.95 | –
37 | CCn1c(SCC(=O)N/N=C/C=C/c2ccccc2[N+](=O)[O-])nnc1-c1ccccc1 | -3 | –
38 | O=C(CCl)NNc1nc(-c2ccccc2)c2cc(Cl)ccc2n1 | 3.75 | –
39 | c1ccc(-n2ncc3c(N4CCCC4)ncnc32)cc1 | 9.64 | –
40 | Oc1c(C=Nc2cccc3nsnc23)ccc2ccccc12 | 5.5 | –
41 | Cc1ccc(S(=O)(=O)N(CC(O)CN2CCCCC2)c2cccc([N+](=O)[O-])c2)cc1 (stereo not drawn) | 3.97 | –
42 | COc1ccc(N2CCN(C(=O)CN3C(=O)COc4ccccc43)CC2)cc1 | 2.97 | –
43 | Cc1ccc(F)cc1S(=O)(=O)Nc1cccc(C(=O)N2CCCC(C(N)=O)C2)c1 (stereo not drawn) | -20.4 | –
44 | CCC(NC(=O)c1cc(COc2ccc(F)c(F)c2)on1)c1ccncc1 (stereo not drawn) | -12.4 | –
45 | Clc1ccc(C[n+]2cc(-c3ccc(Cl)cc3)n3c2CCC3)cc1 | – | 0.828 µM (active)
46 | COc1cc(C2C3=C(CCCC3=O)OC3=C2C(=O)CCC3)ccc1OCC(=O)Nc1ccccc1 | -26.2 | –
47 | CC(C)n1ncc2c(C(=O)Nc3ccc(CC#N)cc3)cc(C3CC3)nc21 | – | 14.7 µM (active)
48 | O=C(Nc1ccc(Cl)cc1)Nc1ccc(Oc2cccnc2)nc1 | 61.4 | –
49 | COc1ccc(Nc2nc(-c3cccnc3)nc3ccccc23)cn1 | 0 | –
50 | S=c1[nH]ccn1-c1ccc(Cl)cc1 | 165 | –
51 | CCOC(=O)C1=C(c2ccc(OC)cc2)C(=O)c2ccccc2C1=O | – | 2.94 µM (active)
52 | O=C(NCCN1CCOCC1)c1ccc2c(c1)ncn2C1CCCC1 | 33.8 | –
53 | Cc1ccc(C23CC4CC(CC(C(=O)NCC(=O)O)(C4)C2)C3)cc1 | 18.8 | –
